# Results from ChEMBL document CHEMBL3988442, “University of Dundee, Small-Polar-MMV Screening Library” (2021).
# Screen size: about 48,000 compounds; about 13,000 (27%) showed an effect of 50% or more. The list shows a part of the results.
# Tested on: Wolbachia pipientis
# Experiment: Anti-Wolbachia Cell-Based Screen
# Type: functional
# Set-up: scale not given: in the data most compounds retested in dose-response had high values
# Conditions: 5 µM
row,Compound,Percent Effect
1,Cc1nc2cc(O)nn2c(C)c1CCC(=O)N(C)CCC(C)C,96.83%
2,CCC(Nc1nc(C2CCCC2)nc2c1cnn2C)c1ccncc1 (stereo not given),11.81%
3,Cc1ccc(OCCN(C)S(=O)(=O)N2CCOCC2)cc1,-11.92%
4,CCCc1nc(C(=O)NCCCn2nnc3ccccc32)cs1,3.085%
5,Cc1ccc(C)c(OC(C)C(=O)NCCNc2cccnc2)c1 (stereo not given),16.95%
6,CCCC(C)N(C)Cc1nnc(-c2ccc(Br)s2)o1 (stereo not given),-85.49%
7,COC(=O)C(NC(=O)c1ccc(C)cc1C)c1cccnc1 (stereo not given),2.23%
8,COc1ccc(CC(=O)N2CCc3nnc(N(C)C)cc3C2)cc1F,-3.012%
9,COc1ncc(C)cc1NC(=O)COCC(F)(F)F,-3.698%
10,CCC(CC)c1nnc(NC(=O)N2CCC(C(N)=O)CC2)s1,-0.6648%
11,N#Cc1ccc(C2CC(=O)Nc3c2cnn3C2CCCC2)cc1 (stereo not given),11.66%
12,CCOc1ccccc1-c1cc(N)[nH]n1.Cl,107%
13,CCCN1CCC(NC(=O)c2ccc(F)cc2I)CC1,3.516%
14,O=C(c1cccnc1-n1cncn1)N1CCc2ccccc2C1,12.03%
15,CCn1ccc(C(=O)N2CCOC(c3nc(-c4cccs4)no3)C2)n1 (stereo not given),106.6%
16,O=C(c1scc2c1OCCO2)N1CCOC(CCc2ccccc2)C1 (stereo not given),-26.43%
17,CCOCC1CN(S(=O)(=O)N(C)C)Cc2cnn(CC3CC3)c21.O=C(O)C(F)(F)F (stereo not given),-12.89%
18,COC(=O)C(NC(=O)CC(C)C)c1cc(F)ccc1F (stereo not given),110.3%
19,Cn1cccc1C(=O)N1CC[C@H]2[C@@H]1CCC(=O)N2c1ccccc1,-9.424%
20,COc1ccc(N(C)C(=O)c2cccc(S(C)(=O)=O)c2)cn1,-2.349%
21,O=C(NCCc1ccccn1)N1CCSC2(CCCCC2)C1,2.458%
22,COc1cccc(CNCc2c(C(C)C)nn(C)c2N(C)C)c1OC,-9.439%
23,COCCC1CCCCN1Cc1nc(C2CC2)no1 (stereo not given),-11.16%
24,O=S(=O)(Nc1ccc(Oc2ccc3c(c2)OCO3)cc1)N1CCCCC1,108.9%
25,NC(=O)Nc1cccc(CNC(=O)CCCOCc2ccccc2)c1,-14.12%
26,COCC(=O)NCc1cnc(C)nc1-c1cn(C)c2ccc(OC)cc12,67.07%
27,Cc1nn(C)c2nc(N(C)CC3CCN(CC(C)C)C3)sc12 (stereo not given),-16.91%
28,COCC(=O)Nc1ccc2c(c1)CN(C(=O)c1ccco1)CC2,105.1%
29,COc1ncccc1C(=O)N1CC(c2nc(-c3ccccn3)no2)C1,-3.614%
30,COCCO[C@@H]1CCN(c2cc(OC)ncn2)[C@H]1Cc1cnn(C)c1,-2.108%
